Inconclusive results are not listed. Unmarked numbers belong to inactive results. The call rests on the fitted dose curve; in most records, active means well fitted cell-killing curve with a large enough effect; inconclusive means small, poorly fitted or top-dose-only effect, or effect the other way; inactive means flat fitted curve, though single readings scatter.
On the % scale 0 is the no-effect control and ±100 the full control effect.

This assay relates to OV90. The experiment in a line: Primary qHTS to identify gynecologic anti-cancer compounds using libraries of approved drugs and bioactive compounds (AID 1345084). Further: nearly all actives have a fitted effect of over 55% in size. Particulars: Gynecologic cancer cell panel viability, ATPlite luminescence, 48 h; series mostly up to 57.5 µM; activity change, negative = cytotoxicity: at the top concentration. The method in brief: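 Measured: luminescence after ATPlite addition (15 min, RT). Exposure: 48 h, 37 C, 5% CO2.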
Consider `O=C(NCCCCN1CCN(c2cccc(Cl)c2Cl)CC1)c1cc2ccccc2s1`, for which the “activity change, negative = cytotoxicity” value was 9.19%. With `C/C=C/[C@@H]1C=C[C@@H]2C[C@H](C)CC[C@H]2[C@]1(C)/C(O)=C1/C(=O)[C@@H](CO)N(C)C1=O` the figure was -2.49% [at 38.5 µM].

In the case of `N#CC(CCCN1CCN(/N=C/c2cccnc2)CC1)(c1ccccc1)c1ccccc1`, the “activity change, negative = cytotoxicity” value was -1.5%.

For `CCc1cc2c(cc1CC)CC(NCC(O)c1ccc(O)c3[nH]c(=O)ccc13)C2` (stereo not given), the “activity change, negative = cytotoxicity” value is -0.0743%. Take `CCCc1cc(C)n(C)c(=O)c1CN(C)C(=O)c1cc(-c2ccc(N3CCN(C(C)C)CC3)nc2)cc2c1cnn2C(C)C`: the “activity change, negative = cytotoxicity” value was 2.46%. `COC(=O)c1cc(Br)cnc1N1CCC(NC2CCCCC2)C(O)C1` (stereo not given): the “activity change, negative = cytotoxicity” value is 0.861%. In the case of `Cc1ccc(C2(C(=O)N3CCC(n4nc(-c5ccccc5)oc4=O)CC3)CC2)cc1` it was 8.44%. With `Cc1c(C2=CCN(C(=O)N(C)C(C)C)CC2)nnn1-c1cccnc1F` the figure was -0.133%; with `CC1(C)OC[C@H](NC(=O)Nc2ccc(Br)cc2Br)[C@H](c2ccccc2)O1`, 7.66%. In the case of `O=C(Nc1ccccc1)c1ccc(Nc2nnc(-c3ccc(O)cc3)c3ccccc23)cc1` it was -8.46%; in that of `CCCc1ccc(OCC(=O)N(Cc2nc(-c3cccnc3)no2)C(C)C)cc1`, -3.57%.

As to `C/C(=C/C=C\C=C\Cc1cnco1)[C@@H](O)C(C)(C)C(N)=O`, the “activity change, negative = cytotoxicity” value is 0.452%. On to `CCC(C)CNCC(=O)N1CCC2SC=CC2C1COc1cccc(C)c1` (stereo not given), for which the “activity change, negative = cytotoxicity” value is -17.1%. As for `CNC(=O)c1cc(Oc2ccc(NC(=O)c3cccc(C(F)(F)F)c3)cc2)ccn1`, the “activity change, negative = cytotoxicity” value was -25.7%. On to `CC(F)(F)CN1CCOc2c(nn(-c3ccccc3Cl)c2-c2ccc(Cl)cc2)C1=O`, for which the “activity change, negative = cytotoxicity” value is 11.9%. In the case of `CO[C@H]1[C@@H](O)[C@H](O[C@H]2CC[C@@]3(C)C(CCC4C3CC[C@]35COC6(COC(=O)C6)C3CCC45O)C2)O[C@@H](C)[C@@H]1OC1OC(CO)C(OC2OC(CO)C(O)C(O)C2O)C(O)C1O` (stereo not given in full) it was 16.3% [at 11.6 µM]; in that of `O=C1c2ccc(Nc3ccc(F)cc3F)cc2CCc2ccc(OCC(O)CO)cc21` (stereo not given), -4.26%. For `O=S(=O)(c1ccccc1)N(CC(F)(F)F)c1ccc(C(O)(C(F)(F)F)C(F)(F)F)cc1`, the “activity change, negative = cytotoxicity” value is -4.4%. In the case of `COc1cc(C(C)C)c(Oc2cnc(N)nc2N)cc1I` it was -20.4%. Turning to `Cc1cc(C)cc(-c2cnc3cc(Cl)c(-c4cccc(O)c4)cc3c2OCCCN)c1`, the “activity change, negative = cytotoxicity” value was 6.88%. In the case of `Cc1nc(Nc2ccc(F)cc2)nc(N2CCc3ccccc3C2C)c1C` (stereo not given) it was -27.4%; in that of `Cc1ccc(N2CCN(CCC3NC(=O)c4ccccc43)CC2)cc1C` (stereo not given), 5.22%. In the case of `COc1ccc(S(=O)(=O)Nc2c(C)cc(C)cc2C)cc1` it was -4.21%. In the case of `O=C(NS(=O)(=O)c1ccc(Br)s1)c1ccc(Cl)cc1Cl` it was 5.19%; in that of `CC1(C)CC[C@]2(C(=O)O)CC[C@]3(C)C(=CCC4[C@@]5(C)C[C@@H](O)[C@H](O)[C@@](C)(CO)C5CC[C@]43C)[C@@H]2[C@@H]1O` (stereo not given in full), -0.237% [at 25.3 µM]; in that of `CC1(C)CCC(C)(C)c2cc(C#Cc3ccc(C(=O)O)cc3)ccc21`, 8.43%. In the case of `Cc1nc2c(C(F)(F)F)cccc2nc1-c1ccc(-c2cccc(S(C)(=O)=O)c2)cc1`, the “activity change, negative = cytotoxicity” value is 6.89%. In the case of `CC(C)C[C@@H](C(=O)N[C@@H](Cc1ccc(OCc2ccccc2)cc1)C(=O)NC(C)(C)C)N(C)Cc1ccc(C(C)(C)C)cc1` it was 11.7%; in that of `CC1=C(C(=O)OC2CCCCC2)C(c2ccc([N+](=O)[O-])cc2)C2=C(CC(C)(C)CC2=O)N1` (stereo not given), -0.675%. In the case of `C[C@@H]1O[C@@H](O[C@H]2[C@H](OC(=O)[C@]34CCC(C)(C)C[C@H]3C3=CCC5[C@@]6(C)C[C@H](O)[C@H](O[C@@H]7O[C@H](C(=O)O)[C@@H](O)[C@H](O)[C@H]7O)[C@@](C)(CO)C6[C@H](O)C[C@@]5(C)[C@]3(C)C[C@H]4O)O[C@@H](CO)[C@@H]2O)[C@H](O)[C@H](O)[C@H]1O[C@@H]1OC[C@@H](O)[C@H](O[C@H]2OC[C@](O)(CO)[C@H]2O)[C@H]1O` (stereo not given in full), the activity change, negative = cytotoxicity was -4.96% [at 6.55 µM].

For the origin of these results see PubChem BioAssay (NCATS).
